Data published in PubChem BioAssay (EPA / NIEHS).
Where “and” joins values, the source holds several entries; their conditions need not be identical. Identical values can stand only once. Results filed as inconclusive are left out. More than one record can exist for a structure, and the calls need not agree. Calls of active or inactive are those of the source. How the source made its calls, unless noted: active means hit-call score of the fitted dose curve at least 0.9, where 1 is the maximum; inactive means score below 0.9.

Tests used:
[1] = ATG_PBREM_CIS: Attagene CIS-FACTORIAL HepG2 Assay for human Phenobarbital-responsive Enhancer Module (PBREM) (AID 2282955); conditions: HepG2 PBREM cis-reporter, Attagene multiplexed transcription; actives raise or lower the signal
How it was run: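 Measures endogenous factor action on a phenobarbital-responsive enhancer module. HepG2 transiently carrying cis reporters, 24 h treatment, mRNA read-out by RT-PCR plus capillary electrophoresis.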

[2] = ATG_PXRE_CIS: Attagene CIS-FACTORIAL HepG2 Assay for human Pregnane X Receptor Element (PXRE) (AID 2282957); conditions: HepG2 Attagene CIS-FACTORIAL PXRE reporter, mRNA; actives raise or lower the signal
How it was run: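 Bidirectional activity, baselined to DMSO, derived from reporter mRNA fluorescence (RT-PCR plus capillary electrophoresis) in HepG2 cells bearing cis-promoter reporter units, 24 h exposure.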

[3] = ATG_PPRE_CIS: Attagene CIS-FACTORIAL HepG2 Assay for human Peroxisome Proliferator-activated Response Element (PPRE) (AID 2282958); conditions: HepG2 PPRE cis-element reporter, Attagene transcription factor profiling; actives raise or lower the signal
How it was run: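 PPRE activity in HepG2: transient cis-reporter transfection, 24 h compound incubation, reporter mRNA by RT-PCR and CE fluorescence; gain/loss fitted against DMSO.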

[4] = ATG_RORE_CIS: Attagene CIS-FACTORIAL HepG2 Assay for human RAR-related Orphan Receptor Element (RORE) (AID 2282959); conditions: HepG2 Attagene cis-factorial RORE reporter, mRNA; actives raise or lower the signal
How it was run: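 A 24-hour exposure of transfected HepG2 hepatoma cells precedes RNA isolation and reporter RT-PCR. Labeled products are digested with HpaI and resolved by capillary electrophoresis, with gain or loss of signal scored relative to DMSO.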

[5] = ATG_Sox_CIS: Attagene CIS-FACTORIAL HepG2 Assay for human SRY-box transcription factor (SOX) (AID 2282960); conditions: HepG2 Attagene cis-factorial SOX reporter, mRNA; actives raise or lower the signal
How it was run: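 HepG2, cis reporter units, 24 h exposure. Reporter mRNA: RT-PCR → FAM labelling → HpaI → CE fluorescence. Bidirectional fit vs DMSO.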

[6] = target: Transcription factor Sp1 (Homo sapiens) (UniProt P08047); test: ATG_Sp1_CIS: Attagene CIS-FACTORIAL HepG2 Assay for human Specificity Protein 1 (Sp1) (AID 2282961); conditions: HepG2 Sp1 cis-reporter transcription, actives raise or lower the signal
How it was run: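 Liver-derived HepG2 cells, cis-element reporter library, 24 h treatment; RNA isolated, cDNA amplified with reporter-specific primers, FAM-labeled fragments sized on capillary analyzer. DMSO baseline, bidirectional curve fit.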

[7] = ATG_SREBP_CIS: Attagene CIS-FACTORIAL HepG2 Assay for human Sterol Regulatory Element Binding (SREBP) (AID 2282962); conditions: HepG2 Attagene cis-factorial SREBP reporter, mRNA; actives raise or lower the signal
How it was run: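 Endogenous factor activity is measured in HepG2 through multiplexed reporter units under cis-element control. Following a 24 h incubation, reporter transcripts are reverse-transcribed, PCR-amplified and sized by capillary electrophoresis; activity is fitted in both directions relative to DMSO.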

[8] = target: Signal transducer and activator of transcription 3 (Homo sapiens) (UniProt P40763); test: ATG_STAT3_CIS: Attagene CIS-FACTORIAL HepG2 Assay for human Signal Transducer and Activator of Transcription 3 (STAT3) (AID 2282963); conditions: HepG2, Attagene cis-factorial STAT3 reporter transcription; actives raise or lower the signal
How it was run: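 HepG2, MRTU-transfected, 24 h dosing. RNA → RT → PCR → FAM label → HpaI → CE. Bidirectional fit vs DMSO.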

[9] = ATG_TA_CIS: Attagene CIS-FACTORIAL HepG2 Assay for human TA Basal Promoter (AID 2282964); conditions: HepG2 Attagene CIS-factorial TA basal promoter reporter; actives raise or lower the signal
How it was run: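 Transient MRTU transfection of HepG2 preceded 24 h compound exposure. Reporter mRNA levels were then read by RT-PCR with capillary electrophoresis, and this background-control endpoint was fitted bidirectionally to DMSO.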

[10] = ATG_TCF_b_cat_CIS: Attagene CIS-FACTORIAL HepG2 Assay for human T-Cell-Factor with beta-catenin (TCF/b-cat) (AID 2282965); conditions: HepG2 TCF/beta-catenin cis-reporter transcription, actives raise or lower the signal
How it was run: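 HepG2 cells transiently transfected with multiple cis-promoter-regulated reporter transcription units, so endogenous transcription factor activity is measured. Reporter mRNA read 24 hours after dosing by RT-PCR, fluorescent labelling and capillary electrophoresis; bidirectional fitting against DMSO.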

[11] = ATG_TAL_CIS: Attagene CIS-FACTORIAL HepG2 Assay for human TAL Basal Promoter (AID 2282966); conditions: HepG2 Attagene cis-factorial TAL promoter reporter; actives raise or lower the signal;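 further: background control endpoint measuring basal TAL promoter reporter mRNA not a specific factor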
How it was run: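 Human hepatoma HepG2 cells, transfected with promoter-regulated reporter units, were treated 24 h. Reporter transcript levels, measured through RT-PCR and capillary electrophoresis, were fitted for gain or loss relative to DMSO.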

[12] = ATG_TGFb_CIS: Attagene CIS-FACTORIAL HepG2 Assay for human Transforming Growth Factor (TGF) (AID 2282967); conditions: HepG2 Attagene CIS TGFb reporter, mRNA transcription; actives raise or lower the signal
How it was run: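 After a 24-hour incubation with compound, transfected HepG2 cells were lysed for RNA; reporter cDNA was amplified, fluorescently end-labeled and separated by CE. DMSO served as baseline for bidirectional fits.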

[13] = ATG_VDRE_CIS: Attagene CIS-FACTORIAL HepG2 Assay for human Vitamin D Receptor Element (VDRE) (AID 2282968); conditions: HepG2 VDRE cis-reporter transcription, actives raise or lower the signal
How it was run: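 Steps: transfect HepG2 with multiple reporter transcription units; dose chemicals 24 h; isolate RNA; RT-PCR; label with 6-FAM primer extension; HpaI digest; capillary electrophoresis. Curves fitted both directions against DMSO.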

[14] = target: Nuclear receptor subfamily 1 group I member 3 (Homo sapiens) (UniProt Q14994); test: ATG_CAR_TRANS: Attagene TRANS-FACTORIAL HepG2 Assay for human Constitutive Androstane Receptor (CAR) (AID 2282969; active means hit-call score of the fitted dose curve at least 0.9, where 1 is the maximum;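 further: activators raise reporter mRNA above DMSO so AC50 marks induction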); conditions: HepG2 Attagene TRANS-FACTORIAL CAR reporter
How it was run: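 Steps: transient transfection of HepG2 with multiple GAL4-UAS reporter units; 24 h compound incubation; RNA isolation, RT-PCR, 6-FAM primer extension, HpaI digest; capillary electrophoresis. Gain-of-signal relative to DMSO negative control.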

[15] = target: Estrogen receptor (Homo sapiens) (UniProt P03372); test: ATG_ERa_TRANS: Attagene TRANS-FACTORIAL HepG2 Assay for human Estrogen Receptor alpha (ERa) (AID 2282970; active means hit-call score of the fitted dose curve at least 0.9, where 1 is the maximum); conditions: HepG2 Attagene TRANS ERa GAL4 reporter, mRNA
How it was run: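 Signal derives from fluorescence of labelled reporter PCR fragments separated by capillary electrophoresis. HepG2 cells transiently carrying multiple GAL4-UAS reporter units were treated 24 hours, and induction above DMSO baseline was fitted as activity.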

[16] = target: Steroid hormone receptor ERR1 (Homo sapiens) (UniProt P11474); test: ATG_ERRa_TRANS: Attagene TRANS-FACTORIAL HepG2 Assay for human Estrogen-Related Receptor alpha (ERRa) (AID 2282971; active means hit-call score of the fitted dose curve at least 0.9, where 1 is the maximum); conditions: HepG2 Attagene TRANS reporter, ERRa transactivation
How it was run: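 Signal gain relative to DMSO for an ERRa-Gal4 chimeric receptor, read as reporter mRNA by RT-PCR/capillary electrophoresis. Human HepG2 liver cells, transient multiplex reporter transfection, 24 h chemical exposure.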

[17] = target: X-box-binding protein 1 (Homo sapiens) (UniProt P17861); test: ATG_Xbp1_CIS: Attagene CIS-FACTORIAL HepG2 Assay for human X-box Binding Protein 1 (XBP1) (AID 2282972); conditions: HepG2 XBP1 cis-element reporter, Attagene multiplex; actives raise or lower the signal
How it was run: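 Multiplexed cis-reporter readout in transfected HepG2 liver cells. Exposure lasted 24 hours. Activity in either direction was fitted against DMSO as negative control and baseline.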

[18] = ATG_GAL4_TRANS: Attagene TRANS-FACTORIAL HepG2 Assay for GAL4 (Internal Marker) (AID 2282976; active means hit-call score of the fitted dose curve at least 0.9, where 1 is the maximum); conditions: HepG2 Attagene TRANS GAL4 internal marker reporter
How it was run: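 Liver HepG2 line bearing multiplexed GAL4-UAS reporter constructs; 24 h chemical treatment. Transcripts were quantified as fluorescent fragments on capillary electrophoresis after RT-PCR and HpaI cut, with activity fitted upward from DMSO.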

[19] = ATG_M_19_TRANS: Attagene TRANS-FACTORIAL HepG2 Assay for M19 Transcription Factor (Internal Marker) (AID 2282974; active means hit-call score of the fitted dose curve at least 0.9, where 1 is the maximum); conditions: HepG2 Attagene TRANS-FACTORIAL M19 internal marker reporter
How it was run: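 Transfected HepG2 (GAL4-UAS MRTUs), 24 h compound, TriZol RNA, DNase-treated RT, reporter PCR, FAM label, HpaI digest, CE fluorescence; gain vs DMSO.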

[20] = target: Paired box protein Pax-6 (Homo sapiens) (UniProt P26367); test: ATG_Pax6_CIS: Attagene CIS-FACTORIAL HepG2 Assay for human Paired Box 6 (PAX6) (AID 2282956); conditions: HepG2 CIS-FACTORIAL PAX6 reporter transcription, RNA readout; actives raise or lower the signal
How it was run: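 Fluorescent RT-PCR products separated by capillary electrophoresis report PAX6-linked promoter mRNA in HepG2 cells 24 h post-dose. Curves fitted bidirectionally, DMSO as negative control.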

Measured: AC50

Nuclear receptor subfamily 1 group I member 3 (Homo sapiens), sequence (Q14994 whole entry, looked up, the tested form may be a part): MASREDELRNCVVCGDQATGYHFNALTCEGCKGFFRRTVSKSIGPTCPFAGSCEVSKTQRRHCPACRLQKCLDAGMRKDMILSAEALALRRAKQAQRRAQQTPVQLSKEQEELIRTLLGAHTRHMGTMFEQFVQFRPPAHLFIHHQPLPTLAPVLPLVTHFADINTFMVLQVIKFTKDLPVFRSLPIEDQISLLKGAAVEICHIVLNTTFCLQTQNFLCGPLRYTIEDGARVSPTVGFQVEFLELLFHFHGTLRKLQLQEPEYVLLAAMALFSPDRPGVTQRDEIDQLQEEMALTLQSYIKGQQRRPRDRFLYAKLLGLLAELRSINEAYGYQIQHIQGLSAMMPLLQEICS
Signal transducer and activator of transcription 3 (Homo sapiens), sequence (P40763 whole entry, looked up): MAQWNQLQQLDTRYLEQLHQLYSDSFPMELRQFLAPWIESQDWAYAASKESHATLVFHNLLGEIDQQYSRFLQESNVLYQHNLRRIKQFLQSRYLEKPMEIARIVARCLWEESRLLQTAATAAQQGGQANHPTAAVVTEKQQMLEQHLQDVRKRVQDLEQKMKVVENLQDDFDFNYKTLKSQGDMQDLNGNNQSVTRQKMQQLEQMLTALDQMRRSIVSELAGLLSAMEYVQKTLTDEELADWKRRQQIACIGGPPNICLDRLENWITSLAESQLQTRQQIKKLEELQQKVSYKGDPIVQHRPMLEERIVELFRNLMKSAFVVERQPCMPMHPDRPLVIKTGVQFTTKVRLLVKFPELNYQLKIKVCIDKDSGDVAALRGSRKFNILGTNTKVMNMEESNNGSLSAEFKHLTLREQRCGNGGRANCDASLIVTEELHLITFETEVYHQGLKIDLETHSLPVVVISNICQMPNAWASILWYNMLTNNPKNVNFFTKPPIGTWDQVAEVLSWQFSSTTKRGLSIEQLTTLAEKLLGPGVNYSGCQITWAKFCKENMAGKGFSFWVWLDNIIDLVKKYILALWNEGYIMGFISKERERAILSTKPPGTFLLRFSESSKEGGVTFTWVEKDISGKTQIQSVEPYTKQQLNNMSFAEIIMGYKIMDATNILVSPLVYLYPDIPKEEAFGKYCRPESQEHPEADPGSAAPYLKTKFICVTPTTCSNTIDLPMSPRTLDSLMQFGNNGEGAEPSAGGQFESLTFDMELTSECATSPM
X-box-binding protein 1 (Homo sapiens), sequence (P17861 whole entry, looked up): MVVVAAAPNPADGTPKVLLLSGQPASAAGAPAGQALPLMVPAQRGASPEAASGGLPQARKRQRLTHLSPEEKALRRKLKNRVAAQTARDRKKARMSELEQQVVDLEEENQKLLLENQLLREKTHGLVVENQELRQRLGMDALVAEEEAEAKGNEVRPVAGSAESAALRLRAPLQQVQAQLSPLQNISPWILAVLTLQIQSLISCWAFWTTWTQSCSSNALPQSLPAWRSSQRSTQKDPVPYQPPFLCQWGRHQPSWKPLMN
Transcription factor Sp1 (Homo sapiens), sequence (P08047 whole entry, looked up, the tested form may be a part): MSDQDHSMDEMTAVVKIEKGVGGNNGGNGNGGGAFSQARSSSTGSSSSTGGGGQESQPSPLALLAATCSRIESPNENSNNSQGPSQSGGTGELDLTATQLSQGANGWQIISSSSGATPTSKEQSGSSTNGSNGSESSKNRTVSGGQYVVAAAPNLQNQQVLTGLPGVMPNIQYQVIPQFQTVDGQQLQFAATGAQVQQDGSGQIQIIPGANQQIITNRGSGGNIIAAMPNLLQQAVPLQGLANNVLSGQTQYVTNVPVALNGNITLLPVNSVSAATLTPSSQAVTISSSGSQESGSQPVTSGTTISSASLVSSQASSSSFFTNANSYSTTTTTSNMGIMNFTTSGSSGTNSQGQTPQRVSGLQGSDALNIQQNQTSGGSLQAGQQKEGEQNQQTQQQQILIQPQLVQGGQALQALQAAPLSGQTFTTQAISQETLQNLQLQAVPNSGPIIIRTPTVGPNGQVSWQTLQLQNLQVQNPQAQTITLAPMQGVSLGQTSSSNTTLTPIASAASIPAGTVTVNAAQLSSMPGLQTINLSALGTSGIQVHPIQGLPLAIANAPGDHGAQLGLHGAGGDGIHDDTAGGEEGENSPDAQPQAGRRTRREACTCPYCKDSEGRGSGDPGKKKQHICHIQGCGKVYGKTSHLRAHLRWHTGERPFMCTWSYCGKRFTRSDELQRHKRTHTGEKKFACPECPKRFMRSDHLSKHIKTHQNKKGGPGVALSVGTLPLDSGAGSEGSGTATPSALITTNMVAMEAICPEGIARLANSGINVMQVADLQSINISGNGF
Steroid hormone receptor ERR1 (Homo sapiens), sequence (P11474 whole entry, looked up, the tested form may be a part): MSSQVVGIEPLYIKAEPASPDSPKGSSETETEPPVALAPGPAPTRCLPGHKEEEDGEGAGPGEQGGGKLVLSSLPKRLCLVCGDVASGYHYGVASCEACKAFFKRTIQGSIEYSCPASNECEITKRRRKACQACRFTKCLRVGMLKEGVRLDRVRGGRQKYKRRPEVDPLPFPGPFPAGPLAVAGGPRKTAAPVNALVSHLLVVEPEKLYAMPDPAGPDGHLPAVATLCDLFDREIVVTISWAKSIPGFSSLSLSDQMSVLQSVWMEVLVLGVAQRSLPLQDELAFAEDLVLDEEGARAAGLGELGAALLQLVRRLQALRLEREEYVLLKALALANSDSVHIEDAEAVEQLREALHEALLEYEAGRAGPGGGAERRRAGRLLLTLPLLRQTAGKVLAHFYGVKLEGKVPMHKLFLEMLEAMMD
Estrogen receptor (Homo sapiens), sequence (P03372 whole entry, looked up, the tested form may be a part): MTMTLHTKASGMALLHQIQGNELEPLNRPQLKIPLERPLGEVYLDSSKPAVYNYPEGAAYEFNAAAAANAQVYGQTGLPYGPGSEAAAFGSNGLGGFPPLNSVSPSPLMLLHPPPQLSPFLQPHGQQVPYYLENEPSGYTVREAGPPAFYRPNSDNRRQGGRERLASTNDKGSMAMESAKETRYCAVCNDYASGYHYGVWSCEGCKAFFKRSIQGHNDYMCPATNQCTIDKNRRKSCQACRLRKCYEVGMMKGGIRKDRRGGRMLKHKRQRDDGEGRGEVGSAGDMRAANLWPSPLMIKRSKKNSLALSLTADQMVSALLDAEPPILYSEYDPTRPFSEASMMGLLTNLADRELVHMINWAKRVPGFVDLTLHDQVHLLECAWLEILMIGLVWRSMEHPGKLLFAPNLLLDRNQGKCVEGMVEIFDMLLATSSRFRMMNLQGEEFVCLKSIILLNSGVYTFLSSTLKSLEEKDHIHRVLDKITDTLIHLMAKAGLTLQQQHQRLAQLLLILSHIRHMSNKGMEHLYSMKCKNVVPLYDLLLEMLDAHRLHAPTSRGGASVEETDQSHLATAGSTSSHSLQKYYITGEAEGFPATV
Paired box protein Pax-6 (Homo sapiens), sequence (P26367 whole entry, looked up): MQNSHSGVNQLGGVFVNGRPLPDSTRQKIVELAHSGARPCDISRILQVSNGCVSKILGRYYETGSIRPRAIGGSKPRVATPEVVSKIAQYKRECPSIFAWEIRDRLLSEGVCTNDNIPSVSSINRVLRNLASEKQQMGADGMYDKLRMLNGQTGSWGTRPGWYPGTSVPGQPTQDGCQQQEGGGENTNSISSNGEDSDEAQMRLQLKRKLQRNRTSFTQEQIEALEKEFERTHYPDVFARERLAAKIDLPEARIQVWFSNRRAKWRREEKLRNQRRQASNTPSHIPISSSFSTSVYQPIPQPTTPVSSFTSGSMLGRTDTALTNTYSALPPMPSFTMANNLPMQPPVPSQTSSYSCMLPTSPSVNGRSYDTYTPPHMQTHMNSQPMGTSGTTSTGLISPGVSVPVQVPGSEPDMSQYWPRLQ

C=C(C)C(=O)OCC(F)(F)C(F)(F)C(F)(F)C(F)(F)C(F)(F)C(F)(F)C(F)(F)F
active: [15] 10.5 µM
not listed: [19] | [20]
inactive: all other assays above

CCN(Cc1cccc(S(=O)(=O)O)c1)c1ccc(C(=C2C=CC(=[N+](CC)Cc3cccc(S(=O)(=O)O)c3)C=C2)c2ccc(O)cc2S(=O)(=O)[O-])cc1
active: [3] 17.8 µM
not listed: [2] | [18] | [20]
inactive: all other assays above

CNC(=S)NC
active: [2] 24.9 µM | [15] 25.9 µM
not listed: [16] | [18] | [20]
inactive: all other assays above

O=C(CC(=O)C(F)(F)C(F)(F)F)C(F)(F)F
active: [3] 51.2 µM and 64 µM | [10] 150 µM
inactive: [1] | [4] | [5] | [6] | [7] | [8] | [9] | [10] | [11] | [12] | [13] | [15] | [16] | [17] | [18]

CCCCCCC(C)OC(=O)CCCCC(=O)OC(C)CCCCCC (configuration not stated)
not listed: [2] | [18] | [19] | [20]
inactive: all other assays above

Cc1ccc(S(=O)(=O)NCl)cc1
active: [2] 131 µM
inactive: [20] | [2] | [5] | [6] | [7] | [8] | [9] | [10] | [11] | [12] | [15] | [17] | [18]

Oc1ccc(Nc2ccccc2)cc1
active: [4] 74.6 µM | [9] 58.1 µM | [13] 56.3 µM | [15] 5.96 µM
not listed: [2] | [19] | [20]
inactive: all other assays above

O=C(OCCOCCOCCOC(=O)c1ccccc1)c1ccccc1
active: [15] 2 µM
not listed: [2] | [16] | [19] | [20]
inactive: all other assays above
